Test [1] in a line: qHTS assay to identify small molecule inhibitors of chordoma cells - UCH-1 (AID 1259355). Further: nearly all actives have a fitted effect of over 55% in size. Further: potency means the concentration at half of the fitted maximal effect; series mostly up to about 46 µM. The procedure, abridged: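 Cells (800/well) were seeded and left overnight at 37 C, 5% CO2, then treated with drugs at 15 concentrations plus a combination mix of auranofin, camptothecin, doxorubicin, rubitecan and topotecan. Viability after 48hr was read by CellTiter-Glo luminescence.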
Background: In qHTS, concentration-response curves come from the screen itself.

A short description of test [2]: qHTS assay to identify small molecule inhibitors of chordoma cells - UCH-2 (AID 1259356). Further: potency means the concentration at half of the fitted maximal effect.
The nature of test [3]: P-glycoprotein substrates identified in KB-8-5-11 adenocarcinoma cell line, qHTS therapeutic library screen (AID 1346987). Further: nearly all actives have a fitted effect of over 65% in size. Further: potency means the concentration at half of the fitted maximal effect. The procedure, abridged: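 P-gp-mediated resistance screen: KB-8-5-11 cells treated 72 h with compounds in dose-response. CellTiter-Glo viability.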
A short description of test [4]: P-glycoprotein substrates identified in KB-3-1 adenocarcinoma cell line, qHTS therapeutic library screen (AID 1346986). Further: nearly all actives have a fitted effect of over 60% in size. The procedure, abridged:
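Compounds were tested in dose-response against KB-3-1 and KB-8-5-11 cells at 37 degree C for 72 h, and viability was measured by luminescence. AC50 values came from curve fitting with class-based activity calls.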

Consider 34 compounds from PubChem BioAssay (NCATS).

Where “and” joins values, the source holds several entries; their conditions need not be identical. Equal entries are not always repeated. Results filed as inconclusive are left out. Entries that show only a call come without a potency. Calls of active or inactive are those of the source. The call rests on the fitted dose curve; in most records, active means well fitted curve in the direction sought with a large enough effect; inconclusive means small, poorly fitted or top-dose-only effect, or another doubt; inactive means no such curve, though single readings can be large; an effect the other way counts as inactive or inconclusive.

For the compound `CCC(=O)O[C@@H]1CC(=O)O[C@H](C)C/C=C/C=C/[C@H](O)[C@H](C)C[C@H](CC=O)[C@H](O[C@@H]2O[C@H](C)[C@@H](O[C@H]3C[C@@](C)(O)[C@@H](OC(=O)CC)[C@H](C)O3)[C@H](N(C)C)[C@H]2O)[C@H]1OC`, the Potency result in test [1] and in test [2] was “inactive” in each case.

On to `CC[C@@]1(O)C(=O)OCc2c1cc1n(c2=O)Cc2cc3c([N+](=O)[O-])cccc3nc2-1`, for which the Potency was 0.794 µM (active) in test [1] and 16.4 µM (active) in test [3].

In the case of `CCN(CC)Cc1cc(Nc2ccnc3cc(Cl)ccc23)ccc1O`, the Potency result in test [1] and in test [2] was “inactive” each time. With `CC[N+](CC)(CC)CCC(O)(c1ccccc1)C1CCCCC1` (configuration not stated), the Potency entry in test [1] and in test [2] was “inactive” throughout. As to `Nc1ccn([C@H]2CS[C@@H](CO)O2)c(=O)n1`, the Potency result in test [1] and in test [2] was “inactive” in each case. Consider `CNc1cc(OC)c(C(=O)N[C@H]2CCN(Cc3ccccc3)[C@H]2C)cc1Cl`, for which the Potency entry in test [1] and in test [2] was “inactive” throughout. With `COc1ccc(CCNC[C@H](O)c2ccc(O)cc2)cc1OC`, the Potency result in test [1] and in test [2] was “inactive” in each case.

Turning to `CCCCCCCCCCCCCCCC(=O)OCC(COC(=O)CCCCCCCCCCCCCCC)OC(=O)CCCCCCCCCCCCCCC`, the Potency result in test [1], in test [2] and in test [3] was “inactive” in each case. Turning to `COc1cc([C@@H]2c3cc4c(cc3[C@@H](O[C@@H]3O[C@@H]5CO[C@@H](C)O[C@H]5[C@H](O)[C@H]3O)[C@H]3COC(=O)[C@H]23)OCO4)cc(OC)c1O`, the Potency result in test [1], in test [2] and in test [3] was “inactive” throughout.

With `CC1=C(/C=C/C(C)=C/C=C/C(C)=C/C=C/C=C(C)/C=C/C=C(C)/C=C/C2=C(C)C(=O)CCC2(C)C)C(C)(C)CCC1=O`, the Potency result in test [1], in test [2] and in test [3] was “inactive” throughout. `CCOC(C)=O`: the Potency entry in test [1] and in test [2] was “inactive” each time. In the case of `C#C[C@]1(O)CC[C@H]2[C@@H]3CCC4=C/C(=N/O)CC[C@@H]4[C@H]3CC[C@@]21CC`, the Potency entry in test [1] is “inactive”. The Potency in test [3] was 5.8 µM (active). Consider `CC[C@H]1OC(=O)[C@H](C)[C@@H](O[C@H]2C[C@@](C)(OC)[C@@H](O)[C@H](C)O2)[C@H](C)[C@@H](O[C@@H]2O[C@H](C)C[C@H](N(C)C)[C@H]2O)[C@](C)(O)C[C@@H](C)/C(=N\OCOCCOC)[C@H](C)[C@@H](O)[C@]1(C)O`, for which the Potency result in test [1], in test [2] and in test [3] was “inactive” throughout.

Turning to `O=C(Nc1ccc(Br)cc1)c1cc(Br)c(Br)s1`, the Potency entry in test [1] and in test [2] was “inactive” in each case. On to `C/C1=C2N=C(/C=C3N=C(/C(C)=C4\[N-][C@@](C)([C@@H]5N=C1[C@](C)(CCC(=O)NCC(C)OP(=O)(O)O[C@H]1[C@@H](O)[C@@H](n6cnc7cc(C)c(C)cc76)O[C@@H]1CO)[C@H]5CC(N)=O)[C@@](C)(CC(N)=O)[C@@H]4CCC(N)=O)[C@@](C)(CC(N)=O)[C@@H]\3CCC(N)=O)C(C)(C)[C@@H]/2CCC(N)=O.CC(=O)O.[Co]` (some centres not stated), for which the Potency result in test [1], in test [2] and in test [4] was “inactive” throughout. With `COc1ccc(C[C@@H](C)NC[C@H](O)c2ccc(O)c(NC=O)c2)cc1`, the Potency entry in test [2] and in test [3] was “inactive” each time.

In the case of `CC(C)C(=O)OCC(=O)[C@@]12O[C@H](C3CCCCC3)O[C@@H]1C[C@H]1[C@@H]3CCC4=CC(=O)C=C[C@]4(C)[C@H]3[C@@H](O)C[C@@]12C`, the Potency entry in test [2] was “inactive”. Turning to `C[C@]12C=CC(=O)N[C@@H]1CC[C@@H]1[C@@H]2CC[C@]2(C)[C@@H](C(=O)Nc3cc(C(F)(F)F)ccc3C(F)(F)F)CC[C@@H]12`, the Potency result in test [1] and in test [3] was “inactive” each time. In the case of `O=C1CSC2(CCN(CCCN3c4ccccc4Sc4ccc(Cl)cc43)CC2)N1`, the Potency result in test [2] is “inactive”. Take `CC(C)=O`: in test [2], the Potency entry is “inactive”.

On to `CN(C)CCCN1c2ccccc2C(C)(C)c2ccccc21`, for which, in test [2], the Potency entry was “inactive”. On to `COc1cc2c(cc1O)CCN[C@]21CS[C@@H]2c3c(OC(C)=O)c(C)c4c(c3[C@H](COC1=O)N1[C@@H]2[C@H]2c3c(cc(C)c(OC)c3O)C[C@@H]([C@@H]1O)N2C)OCO4`, for which the Potency entry in test [2] is “inactive”. Also, in test [3], the Potency was 1.46 µM (active) and 1.41 µM (active). `Nc1nc(N)c2nc(CNc3ccc(C(=O)N[C@@H](CCC(=O)O)C(=O)O)cc3)cnc2n1`: the Potency result in test [2] was “inactive”.

Regarding `N[C@H](C(=O)O)[C@@H]1CC(Cl)=NO1`, the Potency result in test [2] is “inactive”. On the same count and under the same terms, to `CN(C)CC/C=C1/c2ccccc2CSc2ccccc21` belongs “inactive”. Take `CCCCC(CC)COC(=O)CC(C(=O)OCC(CC)CCCC)S(=O)(=O)O` (configuration not stated): the Potency result in test [2] and in test [3] was “inactive” throughout. Regarding `CO[C@H]1C=CO[C@@]2(C)Oc3c(C)c(O)c4c(O)c(c5c(nc6cc(C)ccn65)c4c3C2=O)NC(=O)/C(C)=C\C=C[C@H](C)[C@H](O)[C@@H](C)[C@@H](O)[C@@H](C)[C@H](OC(C)=O)[C@@H]1C`, the Potency entry in test [2] and in test [3] was “inactive” each time. As for `CC(O)CO` (configuration not stated), the Potency entry in test [2] and in test [3] was “inactive” throughout. In the case of `CC(C)N=c1cc2n(-c3ccc(Cl)cc3)c3ccccc3nc-2cc1Nc1ccc(Cl)cc1`, in test [2], the Potency result is “inactive”. Turning to `CC[C@@H](C(=O)[C@@H](C)[C@@H](O)[C@H](C)CCc1ccc(C)c(O)c1C(=O)O)[C@H]1O[C@](CC)([C@H]2CC[C@](O)(CC)[C@H](C)O2)C[C@@H]1C`, in test [2], the Potency result was “inactive”. On to `CC(=O)OCC(=O)[C@@]1(O)CC[C@H]2[C@@H]3C[C@H](C)C4=CC(=O)C=C[C@]4(C)[C@H]3[C@@H](O)C[C@@]21C`, for which the Potency entry in test [2] and in test [3] was “inactive” throughout. In the case of `CCCCCCCCCCCC[n+]1ccc2ccccc2c1`, the Potency in test [2] is 25.9 µM (active). Regarding `CCC(=O)OCC(=O)[C@@]1(OC(=O)CC)[C@H](C)C[C@H]2[C@H]3[C@H]([C@@H](O)C[C@@]21C)[C@@]1(C)C=CC(=O)C=C1C[C@H]3Cl`, the Potency result in test [2] and in test [3] was “inactive” throughout. Take `CO[C@H]1C[C@@H]2CC[C@@H](C)[C@@](O)(O2)C(=O)C(=O)N2CCCC[C@H]2C(=O)O[C@H]([C@H](C)C[C@@H]2CC[C@@H](OCCO)[C@H](OC)C2)CC(=O)[C@H](C)/C=C(\C)[C@@H](O)[C@@H](OC)C(=O)[C@H](C)C[C@H](C)/C=C/C=C/C=C/1C`: the Potency entry in test [2] was “inactive”.
